Assay results published in PubChem BioAssay (EPA / NIEHS).
Calls of active or inactive are those of the source. How the source made its calls: active means hit-call score of the fitted dose curve at least 0.9, where 1 is the maximum; inactive means score below 0.9.

assay: APR_HepG2_NuclearSize_72hr: Apredica 72-hour HepG2 Assay for Nuclear Size (AID 2282925); settings: high-content imaging, actives raise or lower the signal
Protocol: APR_HepG2_72hr is a cell-based, multiplexed-readout assay that uses HepG2, a human liver cell line, with measurements taken at 72 hours after chemical dosing in a 384-well plate.APR_HepG2_NuclearSize_72hr is one of 10 assay component(s) measured or calculated from the APR_HepG2_72hr assay. It is designed to make measurements of cell phenotype, a form of morphology reporter, as detected with fluorescence intensity signals by HCS Fluorescent Imaging technology.Data from the assay component APR_HepG2_NuclearSize_72hr was analyzed into 1 assay endpoint. This assay endpoint, APR_HepG2_NuclearSize_72hr, was analyzed with bidirectional fitting relative to DMSO as the negative control and baseline of activity. Using a type of morphology reporter, measures of all nuclear dna for gain or loss-of-signal activity can be used to understand the signaling at the nuclear-level. Furthermore, this assay endpoint can be referred to as a primary readout, because this assay has produced multiple assay endpoints where this one serves a signaling function. To generalize the intended target to other relatable targets, this assay endpoint is annotated to the cell morphology intended target family, where the subfamily is organelle conformation.
Cells were treated with dimethyl sulfoxide (DMSO) as a solvent control at a final concentration of 0.5% v/v or with compounds in DMSO with a resulting final DMSO concentration of 0.5% v/v. Compound treatment was done at concentrations of 0.39, 0.78, 1.56, 3.12, 6.24, 12.5, 25, 50, 100, and 200 uM in duplicate on each plate. Cells were treated with compounds for 1, 24, or 72 hr. Carbonyl […] m-chloro-phenylhydrazone (CCCP) and taxol were used as positive controls for mitochondrial function and cytoskeletal stability, respectively; DMSO served as the negative control for this experiment. Cells were fixed by the direct addition of 50 uL formaldehyde in Hank's Balanced Salt Solution (HBSS) to a final concentration of 3.7%. After incubation in the fixation medium for 30 min at room temperature (293-298 K), cells were rinsed twice with HBSS and treated with cell permeabilization buffer (16 uL of 0.5% Triton X-100) for 10 min at room temperature (293-298 K) before labeling. For mitochondrial membrane potential and mitochondrial measurements, pre-fixed cells were incubated with 50 uL of MitoTracker Red CMXRos (Invitrogen) at a concentration of 250 nM for 30 min before fixation. In the remaining cases, post-fixed cells were labeled by incubation with a multiplexed mixture of primary antibodies in HBSS for 60 min at room temperature (293-298 K) to detect immunoreactivity of c-Jun (1:500), phospho-histone H3 (1:100), phospho-histone H2A.x (1:200), p53 (1:400), alpha-tubulin (1:200) and Hoechst 33342 (2 ug/mL). Cells were labeled for multiplexed imaging on two separate plates: a) Hoechst 33342, MitoTracker Red, phospho-histone H3, and alpha-tubulin, and b) Hoechst 33342, phospho-histone H2A.x, and c-Jun. A final rinse with HBSS (50 uL) was performed before analysis. The primary and secondary antibodies for the proteins were phospho-histone H3 (rabbit anti-phospho-histone H3 and FITC-donkey anti-rabbit IgG), phospho-histone H2A.x (mouse anti-phospho-histone H2A.x and FITC-donkey anti-mouse IgG), c-Jun (rabbit anti-phospho-c-Jun and Cy3-donkey anti-rabbit IgG), p53 (sheep anti-p53 and Cy5-donkey anti-sheep IgG), alpha-tubulin (mouse anti-alpha-tubulin and Cy5-donkey anti-mouse IgG). These antibodies are available as the CellCiphr HepG2 assay kit (Millipore).Digital images of each well were captured using a Cellomics ArrayScan VTI (Thermo Scientific Cellomics) (0.8 NA objective, 0.63x optical coupler, and XF-93 filter set) at 20x magnification. The images were acquired using the autofocus feature of the ArrayScan instrument, which entails the following steps. First, the camera focuses on channel 1 (Hoechst 33342), where nuclei are identified. Second, a Z offset of 1 um is used for capturing mitochondria (MitoTracker Red). […]

Row | SMILES | outcome | AC50
1 | CCC(C)(CC)c1cc(NC(=O)c2c(OC)cccc2OC)on1 | inactive | 
2 | C[C@]12CCC(=O)C=C1CC[C@@H]1[C@@H]2CC[C@]2(C)C(=O)CC[C@@H]12 | inactive | 
3 | Oc1c(Cl)c(Cl)c(Cl)c(Cl)c1Cl | inactive | 
4 | ClC(Cl)=C(c1ccc(Cl)cc1)c1ccc(Cl)cc1 | inactive | 
5 | O=C(O)C(F)(F)C(F)(F)C(F)(F)C(F)(F)C(F)(F)C(F)(F)C(F)(F)C(F)(F)F | inactive | 
6 | CCOCCOC(C)=O | inactive | 
7 | CCSC(=O)N(CC)C1CCCCC1 | inactive | 
8 | CC(C)C(=O)OCC(C)(C)C(OC(=O)C(C)C)C(C)C (stereo not given) | inactive | 
9 | CCCCCCCCCC[N+](C)(C)CCCCCCCCCC | inactive | 
10 | COc1ccc(O)c(C(C)(C)C)c1 | inactive | 
11 | Clc1ccc(Cl)cc1 | inactive | 
12 | Oc1ccc(C(c2ccc(O)cc2)(C(F)(F)F)C(F)(F)F)cc1 | inactive | 
13 | O=C(O)C(F)(F)C(F)(F)C(F)(F)C(F)(F)C(F)(F)F | inactive | 
14 | Cc1ccc(O)c(C)c1 | inactive | 
15 | CC(c1ccc(O)cc1)(c1ccc(O)cc1)c1ccc(O)cc1 |  | 105 µM (active)
16 | CCCN(CCC)N=O | inactive | 
17 | O=C(N[C@H]1CN2CCC1CC2)c1cc2ccoc2cn1 | inactive | 
18 | c1cc2ccc3cccc4ccc(c1)c2c34 |  | 113 µM (active)
19 | Cc1ccccc1CO[C@@H]1C[C@@]2(C(C)C)CC[C@]1(C)O2 | inactive | 
20 | O=C(O)C(F)(F)C(F)(F)C(F)(F)C(F)(F)C(F)(F)C(F)(F)C(F)(F)C(F)(F)C(F)(F)F |  | 122 µM (active)

Row | SMILES | outcome | AC50
21 | C1CC2OC2CC1C1CO1 (stereo not given) | inactive | 
22 | Clc1ccc(C(c2ccccc2Cl)C(Cl)(Cl)Cl)cc1 (stereo not given) | inactive | 
23 | c1ccc(-c2ccccc2)cc1 | inactive | 
24 | Cc1cccc(C)c1N | inactive | 
25 | CO/C=C(/C(=O)OC)c1ccccc1COc1cccc(C(F)(F)F)n1 | inactive | 
26 | Cc1ccccc1[N+](=O)[O-] | inactive | 
27 | CN(C)CCO | inactive | 
28 | Nn1cnnc1 | inactive | 
29 | O=NN(c1ccccc1)c1ccccc1 | inactive | 
30 | CCCCCCCCOC(=O)c1ccccc1C(=O)OCCCCCCCC | inactive | 
31 | C=CC(=O)NCNC(=O)C=C | inactive | 
32 | O=S(=O)(O)C(F)(F)C(F)(F)C(F)(F)C(F)(F)F | inactive | 
33 | CCC(C)(c1ccc(O)cc1)c1ccc(O)cc1 | inactive | 
34 | COS(=O)(=O)OC | inactive | 
35 | CC(C)(O)C(=O)Nc1ccc([N+](=O)[O-])c(C(F)(F)F)c1 |  | 0.522 µM (active)
36 | O=S(=O)(O)C(F)(F)C(F)(F)C(F)(F)C(F)(F)C(F)(F)C(F)(F)F | inactive | 
37 | CC#Cc1cc(C)nc(Nc2ccccc2)n1 | inactive | 
38 | Cc1cc(O)ccc1Cl | inactive | 
39 | ClC1=C(Cl)[C@]2(Cl)[C@@H]3[C@H]4C[C@H]([C@@H]5O[C@H]45)[C@@H]3[C@@]1(Cl)C2(Cl)Cl | inactive | 
40 | CN(C)c1nc(=O)n(C2CCCCC2)c(=O)n1C | inactive | 
